Source: PubChem BioAssay (NCI)
The panel holds about 83,000 compounds, 20% with a hit somewhere; the sample as a whole holds those more often.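 Interpretation: 100, growth as untreated; towards 0, rising growth inhibition; 0, no net growth; 0 to -100, cell death. Compounds scoring below 10 were considered active.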 A number with no mark means an inactive call. The source made the active and inactive calls.

Tests used:
Test in all cases: NCI-60 one-dose screen, 48 h (100 = growth as untreated, 0 = no growth, -100 = all killed)
Conditions in all cases: 10 µM unless noted
[1] = test system: SR leukemia
[2] = test system: RPMI-8226 leukemia
[3] = test system: OVCAR-8 ovarian
[4] = test system: OVCAR-5 ovarian
[5] = test system: OVCAR-4 ovarian
[6] = test system: SK-OV-3 ovarian
[7] = test system: IGROV1 ovarian
[8] = test system: HS 578T breast
[9] = test system: NCI/ADR-RES ovarian
[10] = test system: T-47D breast
[11] = test system: BT-549 breast
[12] = test system: MDA-MB-435 melanoma
[13] = test system: SW-620 colon
[14] = test system: MCF7 breast
[15] = test system: HCT-116 colon
[16] = test system: HCC-2998 colon
[17] = test system: KM12 colon
[18] = test system: OVCAR-3 ovarian

Compound | growth [1] | growth [2] | growth [3] | growth [4] | growth [5] | growth [6] | growth [7] | growth [8] | growth [9] | growth [10] | growth [11] | growth [12] | growth [13] | growth [14] | growth [15] | growth [16] | growth [17] | growth [18]
COc1ccc(C2CC(c3ccc(Nc4nc(Nc5ccc(F)cc5)nc(Nc5ccc(F)cc5)n4)cc3)=NN2C(C)=O)cc1 (stereo unspecified) | 16.4% | 7.18% (active) | 90.3% | 87.6% | 98.1% | 131% | 101% | 111% | 80.5% | 69.8% | 96.2% | 92.1% | 101% | 98.9% | 93.5% | 37.6% | 95.3% | –
CCCCCCCCNc1cc2c3c(c1)CCCN3CCC2 | 26% | 12.3% | 15.8% | 17.6% | 35.2% | 10.7% | 29.7% | – | 70.7% | 13.4% | 20% | 9.1% (active) | 9.22% (active) | 24.3% | 5.39% (active) | 11.8% | 5.45% (active) | 4.22% (active)
CCOC(=O)c1c(C)nc2ccccc2c1/C=C/c1ccc(OC)cc1 | 56.6% | 41.8% | 57.6% | 89.1% | 54.6% | 76.1% | 66% | 81.6% | 31.2% | 22.2% | 53.3% | 61.7% | 85.1% | 63.9% | 55.7% | 77.8% | 70.7% | –
O=C(N/N=C/c1ccc([N+](=O)[O-])cc1)c1ccc2nc(-c3ccc(Cl)cc3)[nH]c2c1 | -8.49% (active) | 10.8% | 21.6% | 53.2% | 23% | 60.5% | 19.1% | 36.8% | 77.3% | 10.5% | 14% | 47.6% | 12.7% | 0.723% (active) | 14.6% | 14.9% | – | –
C=NNc1ccccc1 | 74% | 97.6% | 95.1% | 109% | 102% | 102% | 88.7% | – | 84.4% | 90.6% | 91.6% | 105% | 102% | 83.3% | 80.7% | 94.5% | 80.5% | 102%
COc1cc(/C=N/Nc2ccccc2F)cc(OC)c1OC | 90.9% | 83.8% | 92% | 94.6% | 92.3% | 111% | 86.1% | – | 99.6% | 67.7% | 96% | 94.3% | 93.6% | 78.3% | 84.5% | 108% | 86.3% | 108%
CCn1cc(CNc2ccc(C(=O)Nc3cc4cc(OC)c(OC)cc4c(C)n3)cc2)c(C)n1 | 32.8% | -0.529% (active) | 1.1% (active) | 72.9% | 25% | 86.8% | 56.1% | – | 13.4% | -15.4% (active) | -4.64% (active) | 48.4% | 59.9% | 30% | 25.4% | 62.2% | 23% | 33.7%
COc1ccc(/C(C)=C(\c2ccc(OCCN3CCCCCC3)cc2)c2ccc(OC(=O)c3ccccc3)cc2)cc1 | -8.34% (active) | 19.5% | 56.5% | 72.1% | 42.6% | 81.4% | 46.7% | – | 60.7% | 43.4% | 63.6% | 63% | 44.8% | 13.5% | 19.4% | 77.5% | 38.4% | 64.6%
COc1ccc2nc3ccccc3c(NCc3ccccc3)c2c1 | 4.27% (active) | -30.9% (active) | 28.2% | 29% | 40.8% | 44.5% | 16.4% | – | 18.3% | 35.3% | 50.3% | 33.8% | 19.5% | 4.29% (active) | 14.8% | -35.5% (active) | 36.5% | 41%
COc1ccc(NC(=O)c2sc3nc4c(cc3c2N)CCCC4)cc1 | 1.36% (active) | 14.8% | 25.5% | 78.8% | 57.3% | 39.4% | 53.8% | – | 5.47% (active) | 32.4% | 51.3% | -20.9% (active) | 36.7% | 19.2% | 30.3% | 52.8% | 25.8% | 11.1%
CN1CCN(Cc2ccc(NC(=O)c3cncc(C#Cc4cnn5ccccc45)c3)cc2C(F)(F)F)CC1 | -21.2% (active) | -17.5% (active) | 9.77% (active) | 4.3% (active) | -2.15% (active) | 15.5% | 3.17% (active) | -15.4% (active) | -6.37% (active) | 35.5% | 41% | 6.02% (active) | -14.3% (active) | 0.711% (active) | 4.92% (active) | -19.1% (active) | 0.221% (active) | –
O=[N+]([O-])/C(=C\c1ccco1)c1ccccc1Cl | 55.3% | 85.9% | 81.6% | 75.4% | 69.3% | 60.1% | 75.7% | – | 85.5% | 36.6% | 9.05% (active) | 75.6% | 84.1% | 38.4% | 11.8% | 94.9% | 89.5% | 77.9%
CC1O[C@@H]2C[C@@](O)([C@H]1O)n1c3ccccc3c3c4c(c5c6ccccc6n2c5c31)C(=O)NC4=O (stereo partly specified) | 32% | 55.3% | 63.3% | 72.8% | 66.8% | 48.4% | 67.6% | – | 80.7% | 8.92% (active) | 36.3% | 43.1% | 35.4% | 22.3% | 15.6% | 73.4% | 22.8% | 55.4%
COc1cc(C(=O)C(=O)c2cc(OC)c(O)c(OC)c2)cc(OC)c1O | 103% | 91.3% | 102% | 97% | 101% | 103% | 117% | 110% | 101% | 98.1% | 120% | 103% | 105% | 96.5% | 104% | 92.1% | 107% | –
Cc1cc(F)ccc1S(=O)(=O)Nc1cc(-c2c(O)ccc3ccccc23)c(O)c2ccccc12 | 18.8% | 11.6% | 37.1% | 56.9% | -8.24% (active) | 52.3% | 27.6% | 42.3% | 31.3% | 7.54% (active) | 30.1% | 28% | 25.8% | 30.1% | 5.49% (active) | -3.54% (active) | 3.55% (active) | –
COc1cccc(C(=O)OCC(O)C(=O)NC23CC4CC(CC(C4)C2)C3)c1 (stereo unspecified) | 88.9% | 101% | 95.3% | 100% | 99.4% | 99.5% | – | 98.8% | 95.2% | 98.3% | 102% | 97.6% | 99.6% | 89.1% | 96.7% | 105% | 108% | 111%
